Bioassay records (PubChem BioAssay)
FBW7 activator = FBW7 E3 ligase activators, primary screen, biochemical, AlphaScreen, human | F-box/WD repeat-containing protein 7 (Homo sapiens), Q969H0 | AlphaScreen FBW7–phospho-cyclin E peptide binding, activator screen | normalized activity (activation), % at 26.1 µM | hit rate 0.13% among 650,000; in the data active = normalized activity above about 1.9%;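 also: purified mutant Fbw7 with reduced substrate affinity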
TEAD-YAP inh = TEAD-YAP interaction inhibition, primary screen, TEAD-YAP interaction inhibitor project, luminescence, HEK-TIYL cells. TEAD-Gal4/YAP UAS-luciferase luminescence. inhibition, % at 9.12 µM. hit rate 1.4% among 640,000; in the data active = inhibition above about 32%;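 also: 0% = median of test compound wells and 100% = reference inhibitor wells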
MITF inh = MITF inhibitors, primary screen, biochemical, AlphaScreen, human. Microphthalmia-associated transcription factor (Homo sapiens), O75030. AlphaScreen MITF homodimerization, bead proximity signal. inhibition, % at 2.6 µM. hit rate 0.91% among 650,000. AID 1259374, 2018; in the data active = inhibition above about 50%;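 also: 0% = vehicle wells with protein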
GPR151 ag = activators of human GPR151, primary screen, cell-based, PathHunter beta-arrestin, luminescence. activation, % at 11.2 µM. PathHunter beta-arrestin GPR151 cells. AID 1508602, 2020. hit rate 1% among 650,000; in the data active = activation above about 4.9%;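 also: 0% = median of compound wells and 100% = cells with positive control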
* hit, by the source's call. This is a sample that favours compounds with a hit; in the whole collection about 3.4% have one here.

Results for CCCn1c2c(c(O)c(C(=O)Nc3nc(C45CC6CC(CC(C6)C4)C5)cs3)c1=O)CCCC2 ?
FBW7 activator: 0; TEAD-YAP inh: 2; MITF inh: 0; GPR151 ag: 0

Results for Cc1ccc(Nc2nc(N)c3ccccc3n2)cc1C ?
FBW7 activator: 0; TEAD-YAP inh: 55*; MITF inh: 19; GPR151 ag: -6

Results for CC(=O)NC1=NN(C(C)=O)C(C)(c2cccs2)S1 (configuration not stated) ?
FBW7 activator: 0; TEAD-YAP inh: 60*; MITF inh: 1; GPR151 ag: -1

What do the screens show for `CCCCCn1c(SCC#N)nc2cc(C(=O)Nc3cccc(Cl)c3)ccc2c1=O`?
FBW7 activator: 0; TEAD-YAP inh: 3; MITF inh: 16; GPR151 ag: 2

What do the screens show for `O=C(Cn1cnc2scc(-c3ccc(Br)cc3)c2c1=O)Nc1ccccc1`?
FBW7 activator: 0; TEAD-YAP inh: 6; MITF inh: -27; GPR151 ag: 0

How did CC(C)(C)NC(=O)COc1ccccc1[N+](=O)[O-] do in these assays?
FBW7 activator: 0; TEAD-YAP inh: 3; MITF inh: -2; GPR151 ag: 1

What do the screens show for `Clc1ccccc1CCNc1ncnc2ccccc12`?
FBW7 activator: 0; TEAD-YAP inh: 35*; MITF inh: 11; GPR151 ag: 0

What do the screens show for `c1cc(Nc2nc(Nc3ccc4c(c3)OCO4)c3ncn(-c4ccsc4)c3n2)ncn1`?
FBW7 activator: 10*; TEAD-YAP inh: -25; MITF inh: -9; GPR151 ag: 1

How did COc1ccccc1N=Cc1ccccc1O do in these assays?
FBW7 activator: 0; TEAD-YAP inh: 8; MITF inh: 22; GPR151 ag: -1

What do the screens show for `CNC(=S)Nc1ccc(Br)cc1F`?
FBW7 activator: 0; TEAD-YAP inh: 4; MITF inh: 2; GPR151 ag: 2

What do the screens show for `O=C(/C=C/c1cccc([N+](=O)[O-])c1)Nc1nc(-c2ccccc2)cs1`?
FBW7 activator: 0; TEAD-YAP inh: -2; MITF inh: 21; GPR151 ag: 1

What do the screens show for `Cc1cc(N2CCCCC2)nc(NCCNC(=O)c2ccco2)n1`?
FBW7 activator: 0; TEAD-YAP inh: 41*; MITF inh: -8; GPR151 ag: 2

What do the screens show for `O=C(CC(O)(C(F)(F)F)C(F)(F)F)Nc1cccc2ccccc12`?
FBW7 activator: 0; TEAD-YAP inh: 9; MITF inh: 7; GPR151 ag: 0

Results for CC(C)(C)c1ccc(Oc2coc3cc(O)ccc3c2=O)cc1 ?
FBW7 activator: 1; TEAD-YAP inh: 64*; MITF inh: 18; GPR151 ag: 0

Results for CC(=O)Nc1ccc(Nc2nc(Nc3ccncc3)nc3c2ncn3-c2ccsc2)cc1 ?
FBW7 activator: 0; TEAD-YAP inh: 25; MITF inh: 11; GPR151 ag: 2

Results for COc1cc2nc(Nc3ccc(N4CCOCC4)cc3)nc(Nc3ccccc3)c2cc1OC ?
FBW7 activator: 0; TEAD-YAP inh: 6; MITF inh: 8; GPR151 ag: 2

How did COc1ccc(-c2nc(C(N)=O)c3[nH]c(=O)n(-c4ccc(F)cc4)c3n2)cc1 do in these assays?
FBW7 activator: 0; TEAD-YAP inh: 36*; MITF inh: -4; GPR151 ag: 0

Results for O=C(Nc1ccccc1Cl)c1cc(Br)cc([N+](=O)[O-])c1O ?
FBW7 activator: 0; TEAD-YAP inh: -10; MITF inh: 4; GPR151 ag: 1

How did O=C(c1ccccc1)N1CCC(N2CCCCCC2)CC1 do in these assays?
FBW7 activator: 0; TEAD-YAP inh: 10; MITF inh: 20; GPR151 ag: -1

How did NC(=O)c1ccc(N2CCN(S(=O)(=O)c3ccccc3)CC2)c([N+](=O)[O-])c1 do in these assays?
FBW7 activator: 0; TEAD-YAP inh: 34*; MITF inh: 3; GPR151 ag: 5

Results for COc1cccc(/C=N/NC(=O)c2cc(-c3ccc(C)cc3)n[nH]2)c1O ?
FBW7 activator: 0; TEAD-YAP inh: 79*; MITF inh: 62*; GPR151 ag: -1

Results for CN(C)c1ccc(/C=C/C(=O)/C=C/c2ccco2)cc1 ?
FBW7 activator: 1; TEAD-YAP inh: -4; MITF inh: 63*; GPR151 ag: -1
